SMILES strings stand for the structures. Values joined by “and” are separate entries in the source; they are usually repeats but may differ in a detail not shown here. Equal values may be shown once. Some compounds were tested as several samples or in several runs, with calls that do not always agree. Active and inactive are the calls of the source. How the source made its calls: active means hit-call score of the fitted dose curve at least 0.9, where 1 is the maximum; inactive means score below 0.9.

Read-out in this test: TIMP metallopeptidase inhibitor 1 (TIMP1), TIMP1 (gene 7076)
The test is described as follows: BSK_hDFCGF_TIMP1: BioMAP Diversity Plus: hDFCGF Assay for TIMP metallopeptidase inhibitor 1 (TIMP1) Biomarker Activity (AID 2283062). The settings on record: primary human foreskin fibroblasts; actives raise or lower the signal. On the procedure:
BSK_hDFCGF is a cell-based, multiplexed-readout assay that uses foreskin fibroblast, a human skin primary cell, with measurements taken at 24 hours after chemical dosing in a 96-well plate.BSK_hDFCGF_TIMP1 is an assay component measured in the BSK_hDFCGF assay. It measures TIMP-1 antibody related to regulation of gene expression using ELISA technology.Data from the assay component BSK_hDFCGF_TIMP1 was analyzed into 1 assay endpoint. This assay endpoint, BSK_hDFCGF_TIMP1, was analyzed with bidirectional fitting relative to DMSO as the negative control and baseline of activity. Using a type of binding reporter, gain or loss-of-signal activity can be used to understand changes in the signaling as they relate to the gene TIMP1. Furthermore, this assay endpoint can be referred to as a primary readout, because this assay has produced multiple assay endpoints where this one serves a signaling function. To generalize the intended target to other relatable targets, this assay endpoint is annotated to the protease inhibitor intended target family, where the subfamily is metalloproteinase inhibitor.
The levels of cell surface (or secreted, indicated by the prefix "s") biomarker endpoints were measured by ELISA. Overt cytotoxicity to cells in confluent adherent cultures (all systems other than the BT system) was assessed by measuring total protein levels using sulforhodamine B (SRB) staining in parallel cultures at the time of biomarker measurements, indicated as SRB endpoints. For proliferation assays for adherent cell types, individual cell types are cultured at sub-confluence and relative cell numbers quantified by SRB staining at time points optimized for each system (48 h: 3C and CASM3C systems; 72 h: BT and HDF3CGF systems; 96 h: SAg system). SRB was performed by staining cells with 0.1% SRB after fixation with 10% TCA and reading wells at 560 nm.Viability and proliferation of PBMC (T cells) was quantified by Alamar Blue reduction for the SAg and BT systems. For PBMC viability (referred to as PBMC Cytotoxicity within the assay endpoint names), cells were plated (75,000/well in a 96-well plate) and then chemical samples added for 1 h before addition of activators, SEB and TSST-1 (20 ng/mL final concentration each). Cells were incubated for 90 h. Then, Alamar Blue (20 uL/well) (Invitrogen, Cat DAL1100) was added for 6 h, and the plates were read with a fluorescence microplate reader at 546/580 nm (excitation/emission). For PBMC proliferation, cells were plated and activated as above but incubated for only 16 h prior to addition of Alamar Blue. Plates were read after 6 h.
As to `COCC(C)O` (stereo not given), the outcome was inactive.

The term AC50 denotes the concentration giving half of the maximal activity seen. In the case of `OCCC(F)(F)C(F)(F)C(F)(F)C(F)(F)C(F)(F)C(F)(F)F`, the AC50 is 53.1 µM (active) and 47.1 µM (active); the outcome was inactive. As to `CCCCCCCCOC(=O)CCCCCCCCC(=O)OCCCCCCCC`, the result was inactive.

For `CC(C)(C)CC(C)(C)c1ccc(O)c(-n2nc3ccccc3n2)c1`, the outcome was inactive. The same measure, in the same setting: next, `NC(=O)N(O)[C@@H]1C=C[C@H](Oc2cccc(Oc3ccc(F)cc3)c2)C1`: “inactive”. As for `Cc1oc(-c2ccccc2)nc1CCOc1ccc(C[C@H](Nc2ccccc2C(=O)c2ccccc2)C(=O)O)cc1`, the AC50 is 3.99 µM (active). Regarding `CC(C)(C)c1ccc(O)c(C(C)(C)C)c1`, the AC50 was 11.5 µM (active). Turning to `Cc1cc(C)c(O)c(C)c1`, the outcome was inactive.

Consider `C[C@@H]1C[C@H]2[C@@H]3CCC4=CC(=O)C=C[C@]4(C)[C@@]3(F)[C@@H](O)C[C@]2(C)[C@@]1(O)C(=O)COP(=O)(O)O`, for which the result was inactive and the AC50 is 2.65 µM (active). In the case of `CC1=C(/C=C/C(C)=C/C=C/C(C)=C/C(=O)O)C(C)(C)CCC1`, the AC50 is 31.2 µM (active). Consider `CCOC(=O)CC(O)(CC(=O)OCC)C(=O)OCC`, for which the outcome was inactive. In the case of `OCCC(F)(F)C(F)(F)C(F)(F)C(F)(F)C(F)(F)C(F)(F)C(F)(F)C(F)(F)F`, the result was inactive; the AC50 was 16.3 µM (active) and 14.6 µM (active).

As for `Nc1cccc2c(N)cccc12`, the outcome was inactive. With `Cc1cc(CCN2CCN(c3nsc4ccccc34)CC2)cc2c1NC(=O)CC2(C)C`, the half-maximal activity concentration (AC50) is 9.33 µM (active). Same read-out and setting: as for `FC(F)(I)C(F)(F)C(F)(F)C(F)(F)C(F)(F)C(F)(F)I`, the figure is 6.72 µM (active) [middle of 5 runs]. For the molecule `CCCCC(CC)COC(=O)CCCCC(=O)OCc1ccccc1` (stereo not given), the outcome was inactive. `CCc1ccc(CCOc2ccc(CC3SC(=O)NC3=O)cc2)nc1` (stereo not given): the outcome was inactive.

As to `Oc1cc2ccccc2c2ccccc12`, the half-maximal activity concentration (AC50) was 3.41 µM (active). In the case of `C#C[C@]1(O)CC[C@H]2[C@@H]3CCC4=CC(=O)CC[C@@H]4[C@H]3CC[C@@]21C`, the outcome was inactive. Still for that read-out and setting: next, `N#C[C@@H]1CC(F)(F)CN1C(=O)CNC1CC2CCC(C1)N2c1ncccn1` (stereo not given in full): “inactive”. For the molecule `CN1CCN(c2ccccc2/C=C2\SCCN(c3ccc(Cl)c(Cl)c3)C2=O)CC1`, the AC50 is 33.7 µM (active). Take `C=C(C)C(=O)OCCC(F)(F)C(F)(F)C(F)(F)C(F)(F)C(F)(F)C(F)(F)F`: the result was inactive. Consider `COC(=O)CCCCC(=O)OC`, for which the outcome was inactive.

With `c1ccc2c(c1)ccc1ccccc12`, the result was inactive. For `CCCCCCCCCCCCc1ccccc1S(=O)(=O)O`, the half-maximal activity concentration (AC50) was 11.9 µM (active). As to `COCC(C)OCC(C)O` (stereo not given), the outcome was inactive.

Turning to `O=C(O)Cc1cc(I)c(Oc2cc(I)c(O)c(I)c2)c(I)c1`, the result was inactive. Take `OC1CCCCC1`: the outcome was inactive. Take `CCCCOCCO`: the outcome was inactive. Still for that read-out and setting: as for `CCCCCCC(=O)O`, the entry is “inactive”. For the molecule `CCC(=C(c1ccc(O)cc1)c1ccc(OCCN(C)C)cc1)c1ccccc1`, the AC50 was 12.1 µM (active).

As for `CCCCC(CC)COC(=O)CCCCC(=O)OCC(CC)CCCC` (stereo not given), the outcome was inactive.

Take `CC(C)(C)c1cc(C(C)(C)C)c(O)c(C(C)(C)C)c1`: the AC50 was 31.8 µM (active). Take `COc1ccc([N+](=O)[O-])cc1N`: the outcome was inactive. On the same count and under the same terms, next, `O=[N+]([O-])c1ccc(O)cc1`: “inactive”; `OC1CCC(C2CCCCC2)CC1` (stereo not given): “inactive”; `O=C(O)c1ccccc1C(c1ccc(O)cc1)c1ccc(O)cc1`: “inactive”.

Source of the values: PubChem BioAssay (EPA / NIEHS).
